# A selection: hits, their analogues and other compounds. The true share with any hit is near 4.7%.
# TRHR enhancer = qHTS for Small Molecule Agonists and Allosteric Enhancers of Human TRH Receptor: Primary Screen for Enhancers; Thyrotropin-releasing hormone receptor (Homo sapiens), P34981; enhancement, % at 2 µM; TRHR cells, fluo-8 calcium fluorescence, EC20 TRH enhancement; 0.66% of 360,000 active; in the data active means enhancement above about 30%; further: 0% is about no effect
# Target sequence (P34981 whole entry, looked up): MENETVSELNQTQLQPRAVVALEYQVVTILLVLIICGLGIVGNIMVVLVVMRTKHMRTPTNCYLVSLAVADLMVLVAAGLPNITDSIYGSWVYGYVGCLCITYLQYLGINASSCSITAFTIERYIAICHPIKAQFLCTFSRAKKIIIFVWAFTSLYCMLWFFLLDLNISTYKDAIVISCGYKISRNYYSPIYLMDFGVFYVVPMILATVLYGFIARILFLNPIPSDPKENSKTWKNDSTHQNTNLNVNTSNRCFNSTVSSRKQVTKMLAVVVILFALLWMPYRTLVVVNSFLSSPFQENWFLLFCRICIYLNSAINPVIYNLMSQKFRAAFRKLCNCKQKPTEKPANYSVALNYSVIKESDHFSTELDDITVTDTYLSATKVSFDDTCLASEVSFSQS
#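 Enhancer read-out: after compound pinning and an initial kinetic agonist-mode read, an EC20 of TRH (10 nM final) was injected and fluo-8 calcium signal (Ex 480/Em 530) followed at 1 s/cycle for 100 cycles in TRHR-expressing cells.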
# D1 antag = Antagonist of Human D 1 Dopamine Receptor: qHTS; D(1A) dopamine receptor (Homo sapiens), P21728; HEK293 TREx D1 cells, calcium flux, dopamine EC80; active compounds read low; activity change, negative = inhibition, % at 10 µM; 3.2% of 360,000 active; AID 504652, 2011; in the data active means activity change below about -30%; further: on the % scale 0 is the no-effect control and ±100 the full control effect
#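 HEK293 T-REx cells expressing inducible, force-coupled D1 receptor; no-wash Ca dye, 30–90 min RT. Cmpd → 180 s read at 1 Hz → EC80 DA → 180 s read.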
# D1 agonist = Allosteric Agonists of the Human D1 Dopamine Receptor: qHTS | activation, % at 2 µM | D(1A) dopamine receptor (Homo sapiens), P21728 | HEK293 T-REx D1 cells, calcium flux, agonist mode | 1% of 360,000 active; further: 0% is about no effect
#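 Agonism was scored from calcium flux recorded over 180 s (1 read/s) after pintool compound addition, following a 10-cycle baseline. Cells were inducible force-coupled HEK293 TREx D1, plated overnight at 30 C and loaded with no-wash calcium dye.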
# TRHR ag = qHTS for Small Molecule Agonists and Allosteric Enhancers of Human TRH Receptor: Primary Screen for Agonists; activation, % at 2 µM; TRHR cells, calcium flux fluo-8, FDSS agonist mode; 0.18% of 360,000 active; AID 493084, 2011; further: 0% is about no effect
#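 Read-out: compound-evoked intracellular calcium rise in TRHR cells, fluo-8 dye, kinetic FDSS fluorescence at 1 s/cycle following a 10-cycle baseline. Cells cultured overnight before dye loading (30 min–1.5 h, RT).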
# D1 potentiator = Potentiators of Human D1 Dopamine Receptor: qHTS; HEK293 TREx D1 cells, calcium flux, dopamine EC20 potentiation; D(1A) dopamine receptor (Homo sapiens), P21728; 0.036% of 360,000 active; potentiation, % at 10 µM; in the data active means potentiation above about 30%; further: 0% is about no effect
# The depositor's hits bear a star; nt = not tested or not shown; ! = not confirmed by another sample. Unless noted, no stated cut-off is given here; in the data, active means activation above about 30%; inactive means the rest.
SMILES,TRHR enhancer,D1 antag,D1 agonist,TRHR ag,D1 potentiator
COc1ccc(C(=O)CC2(O)C(=O)N(Cc3cccc(C(F)(F)F)c3)c3ccccc32)cc1 (centres undefined),-8,-20,0,0,-4
O=C(COc1ccc(Br)cc1)N1CCCCCC1,-1,-8,0,0,-3
COCCNC(=O)/C(C#N)=c1\s/c(=C\c2ccccc2OC(F)F)c(=O)n1Cc1ccccc1,-13,-7,-1,103*,-2
COc1ccc(C2SCCN2C(=S)Nc2ccc(F)cc2)cc1 (centres undefined),-1,-6,18,1,-2
Cn1c(=O)oc2cc(S(=O)(=O)N3CCCC(C(=O)N4CCN(c5ccc(Cl)cc5)CC4)C3)ccc21 (centres undefined),-2,-34*,9,-1,-3
CC1CCCN(C(=O)N2c3ccccc3Sc3ccccc32)C1 (centres undefined),-7,-3,1,0,-4
Cn1c2ccccc2c2cnn(CC(=O)NCCCN3CCN(c4ccccc4F)CC3)c(=O)c21,4,-63*,10,1,-5
CCOC(=O)c1ccc(NC(=O)CSc2nc(C)c(Cc3ccccc3)c(=O)[nH]2)cc1,-6,-30*,8,-1,0
O=C1NC(=Nc2ccccc2)S/C1=C\C=C\c1ccco1,1,14,7,-1,-3
COCCn1c(CNC(=O)c2cc(OC)c(OC)c(OC)c2)nc2cccnc21,-1,-7,2,0,-4
CCC(Sc1nnc(C)n2c1cc1occc12)C(=O)Nc1ccccc1F (centres undefined),10,1,3,0,3
COc1cccc(CNC(=O)CCNS(=O)(=O)c2cccc3nsnc23)c1,-9,-73*!,1,-1,-1
COc1cc(NC(=O)c2c(C)nn(-c3ccc(F)cc3)c2-n2cccc2)cc(OC)c1,9,0,5,42*,-1
COc1cc(/C=C2/SC(=S)N(CC(=O)NC(C)(C)C)C2=O)cc(OC)c1OC,28,-4,5,2,-5
CCC(NC(=O)Cc1c(C)c2ccc(OC)c(C)c2oc1=O)C(=O)NC(Cc1ccc(Cl)cc1)C(=O)O (centres undefined),9,21,2,0,0
Cc1ccccc1NC(=S)NCC1CCN(C(C)c2ccccc2)C1 (centres undefined),1,-36*,0,-1,-4
C=CCNc1ncnc2c1[nH]c1ccc(Cl)cc12,1,nt,35*,8,-2
Cc1c(/C=N/NC(=O)C(NC(=O)c2ccc3c(c2)OCO3)C(C)C)c2ccccc2n1C (centres undefined),32*,-15,-1,6,0
CC(=O)c1cccc(NC(=O)CSCc2ccc(Br)cc2)c1,-2,-33*,10,0,-7
CCN(CC)S(=O)(=O)c1cccc(NC2=NCCCCC2)c1,9,-36*,2,0,-4
CCOCCc1nn2c(=O)cc(COC(=O)COc3ccccc3Cl)nc2s1,1,-21,2,0,-5
CCCN(CCC)C(=O)Cn1c(=O)n(Cc2ccc(C(=O)NCCc3ccc(OC)c(OC)c3)cc2)c(=O)c2ccccc21,0,5,1,-1,-3
Cc1[nH]c2ccccc2c1-c1nc2ccccc2[nH]1,7,-77*,14,-1,-12
O=C(CCCn1c(=O)[nH]c2ccsc2c1=O)N1CCN(c2ccccn2)CC1,30*,-6,0,0,-1
CCc1ccccc1NC(=O)CSc1ncc2c(n1)-c1ccccc1N(Cc1ccc(C)cc1)S2(=O)=O,-2,-37*,2,0,-8
SMILES,TRHR enhancer,D1 antag,D1 agonist,TRHR ag,D1 potentiator
Cc1ccc(CCNC(=O)C2CC(=O)N(C3CCCCC3)C2)cc1 (centres undefined),11,-1,1,-1,9
Cn1c(=O)c(NCCc2ccccc2)c2c3c(cccc31)C(=O)c1ccccc1-2,-18,-78*,394*,175*,-5
O=C(c1cccc(N2CCCC2=O)c1)N1CCN(c2cccc(Cl)c2)CC1,-3,-57*,17,0,-7
C/C(=N\NC(=O)c1cc(-c2cccc(OC(C)C)c2)nc2ccccc12)c1cccnc1,-7,-43*,2,1,-10
CCc1ccc(CNC(=O)c2ccc3nc(C(C)C)oc3c2)cc1,4,0,11,0,-2
CCOc1ccccc1NC(=O)Cn1ccn(Cc2ccc(C)cc2)c(=O)c1=O,2,0,0,0,-2
COc1cccc(CC(=O)N2CCCC(CO)(Cc3ccc(F)cc3F)C2)c1 (centres undefined),-7,-47*,7,0,-5
COc1ccccc1NC(=O)C1CCCN(S(=O)(=O)c2ccccc2)C1 (centres undefined),2,-31*,4,0,4
COC(=O)c1ccc(OCC2c3cc(OC)c(OC)cc3CCN2C(=O)c2cccc(C)c2)cc1 (centres undefined),-4,-33*,3,0,-2
CCc1ccccc1NC(=O)CN1C(=O)COc2ccc(S(=O)(=O)Nc3ccccc3)cc21,-28,-6,0,0,0
Cc1cc(Cl)c(S(=O)(=O)N/N=C/c2ccc3c(c2)OCO3)c(Cl)c1,4,0,3,0,-6
NC(=S)N/N=C/c1coc2c(ccc3ccccc32)c1=O,3,-3,0,-1,-4
CCOC(=O)c1ccccc1NC(=O)c1c(C)oc2ncnc(N3CCOCC3)c12,6,13,17,4,4
O=S(=O)(Nc1ccc(Cl)cc1)c1ccc(NS(=O)(=O)c2ccc3c(c2)OCCO3)cc1,3,-11,61*,2,-2
Cn1c(=O)cc(SCC(=O)NCCc2ccc(Cl)cc2)c2cc(Cl)ccc21,0,0,1,0,-5
Cc1ccc(N2CCN(C(=O)c3cn(C)c4ccc(S(=O)(=O)N5CCCC5)cc4c3=O)CC2C)cc1 (centres undefined),0,-82*,0,-1,3
CCCc1cc(=O)[nH]c(SCC(=O)Nc2nc3ccc(OCC)cc3s2)n1,2,4,1,0,6
Cc1cccc(NC(=O)C(=O)NCC(c2ccc3c(c2)OCO3)N2CCOCC2)c1C (centres undefined),2,-5,-1,0,-1
Cc1cc(C)c2oc(-c3cccc(NC(=O)c4ccc(Br)o4)c3)nc2c1,-1,0,-1,0,3
Cc1c(Cl)cccc1NC(=O)Cn1cnc2nc3c(cc2c1=O)CCCC3,-2,13,1,0,-1
O=C(NCCS(=O)(=O)N1CCCC1)c1ccccc1,5,29,3,-1,0
CCCOC(=O)C(=O)NNc1ccccc1,32*,-4,2,0,-13
